Experimental data as given in PubChem BioAssay (NCATS).
Records with an inconclusive call do not appear. Values without a mark were called inactive. Active and inactive are the calls of the source. Calls follow the shape of the dose curve; as a rule, active = well fitted inhibition curve with a large enough effect in the repeat runs; inconclusive = weak or mixed curves; inactive = flat fitted curve, though single readings scatter.

What follows are compounds tested against Cytochrome P450 2D6 (Homo sapiens) (UniProt P10635) (assay: Cytochrome P450 family 2 subfamily D member 6 (CYP2D6) small molecule antagonists: luciferase biochemical (cell-free) qHTS assay (AID 1645840; also: nearly all actives have a fitted effect of over 55% in size)). Conditions: P450-Glo CYP2D6 enzyme, luciferin luminescence, 1 h; series mostly up to 57.4 µM; activity change, negative = inhibition: at the top concentration.
Cytochrome P450 2D6 (Homo sapiens), sequence (P10635 whole entry, looked up): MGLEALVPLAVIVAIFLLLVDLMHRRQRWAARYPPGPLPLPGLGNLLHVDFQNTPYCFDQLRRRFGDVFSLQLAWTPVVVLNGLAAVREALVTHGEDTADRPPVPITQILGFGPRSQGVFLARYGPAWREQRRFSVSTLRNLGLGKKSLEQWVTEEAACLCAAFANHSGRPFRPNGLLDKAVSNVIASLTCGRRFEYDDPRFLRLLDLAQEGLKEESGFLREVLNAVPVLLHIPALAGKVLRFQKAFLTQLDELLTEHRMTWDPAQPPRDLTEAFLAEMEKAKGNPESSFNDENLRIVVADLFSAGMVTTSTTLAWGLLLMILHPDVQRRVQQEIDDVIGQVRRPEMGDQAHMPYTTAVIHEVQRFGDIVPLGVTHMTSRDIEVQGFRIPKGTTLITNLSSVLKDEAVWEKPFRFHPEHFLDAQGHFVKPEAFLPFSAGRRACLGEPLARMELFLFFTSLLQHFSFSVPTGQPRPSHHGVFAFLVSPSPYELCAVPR
Summary of the method: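 P450-Glo luminescent screen: recombinant CYP2D6 enzyme–proluciferin substrate mix preincubated with compound 10 min at room temperature, then NADPH regeneration added for 1 h at room temperature. Detection reagent added for 20 min; luciferin light read as relative luminescence units.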
% is scaled to controls: 0 for no effect and ±100 for the full control effect; potency is read from the fitted curve at half-maximal effect.

SMILES	activity change, negative = inhibition	Potency
CCCOC(=O)c1ccccc1	8.12%	
CN(C)CCCO[C@@H]1[C@H]2OC(C)(C)O[C@H]2O[C@@H]1C(O)CO (stereo not given in full)	6.91%	
COc1ccccc1O	7.01% [at 115 µM]	
CC12CCC(CC1)C(C)(C)O2	1.43%	
O=C(O)CC(O)C(=O)O (stereo not given)	-15.9%	
CC1(C)OC(=O)NC1=O	6.14%	
CC[C@@]1(c2ccccc2)NC(=O)N(C)C1=O	-0.0967%	
O=Cc1ccccc1C=O	-14.2%	
Oc1ccc(C(O)CNCCCCCCNCC(O)c2ccc(O)c(O)c2)cc1O (stereo not given)	-24.9%	
CC/C=C(\C(=O)N[C@@H]1C(=O)N2C(C(=O)OCOC(=O)C(C)(C)C)=C(COC(N)=O)CS[C@H]12)c1csc(N)n1		inactive
N[C@@H](CSCCCO)C(=O)O	2.25% [at 23.9 µM]	
CCOC(=O)[C@H](CCc1ccccc1)N[C@@H](C)C(=O)N1C(=O)N(C)C[C@H]1C(=O)O		inactive
CCCCN(CCCC)CCCOC(=O)c1ccc(N)cc1		30.9 nM (active)
CCOc1ccc2ccccc2c1C(=O)N[C@@H]1C(=O)N2[C@@H]1SC(C)(C)[C@@H]2C(=O)O	-2.09%	
C[C@@H]1CCN(C(=O)[C@H](CCCN=C(N)N)NS(=O)(=O)c2cccc3c2NC[C@H](C)C3)[C@@H](C(=O)O)C1	-0.723%	
COc1cc(C(=O)N2CCOCC2)cc(OC)c1OC	0.791%	
O=C1OC(OC(=O)c2cccnc2Nc2cccc(C(F)(F)F)c2)c2ccccc21 (stereo not given)	-16.4%	
O=C(O)COc1nn(Cc2ccccc2)c2ccccc12	-3.29%	
NCC(=O)CCC(=O)O	0.484%	
CC1=C(C/C=C(\C)CCC[C@H](C)CCC[C@H](C)CCCC(C)C)C(=O)c2ccccc2C1=O	-18.6%	
